The values that follow come from PubChem BioAssay (EPA / NIEHS).

Values joined by “and” are separate entries in the source; they are usually repeats but may differ in a detail not shown here. Equal entries are not always repeated. Results filed as inconclusive are left out. Some structures have more than one record in an assay (separate samples or runs), and their calls can disagree. Active and inactive are the calls of the source. The calls were made as follows, unless noted: active = hit-call score of the fitted dose curve at least 0.9, where 1 is the maximum; inconclusive = response in the unintended direction; inactive = score below 0.9.

Assay [1] is described as follows: BSK_3C_VCAM1: BioMAP Diversity Plus: 3C Assay for Vascular cell adhesion molecule 1 (VCAM1) Biomarker Activity (AID 2282999; active = hit-call score of the fitted dose curve at least 0.9, where 1 is the maximum; inactive = score below 0.9). The settings on record: BioMAP 3C HUVEC, VCAM1 ELISA, cytokine-stimulated; actives raise or lower the signal. The procedure, abridged:
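Human umbilical vein endothelial cells were dosed with compound for 24 h, after which cell-surface VCAM-1 was quantified by ELISA. Bidirectional curve fitting used DMSO as negative control and activity baseline.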
On the technique in general: An ELISA detects its analyte on a solid surface through an enzyme-linked reagent.

The nature of assay [2]: BSK_4H_Eotaxin3: BioMAP Diversity Plus: 4H Assay for Eotaxin 3 Biomarker Activity (AID 2283000; active = hit-call score of the fitted dose curve at least 0.9, where 1 is the maximum; inactive = score below 0.9;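 as to outcome: CCL26 protein level quantified by ELISA in parallel with SRB cytotoxicity check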). The settings on record: primary human endothelial cells (HUVEC); actives raise or lower the signal. The gist of the method:
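HUVEC, 24 h post-dose, ELISA for Eotaxin-3/CCL26. Gain or loss of signal fitted bidirectionally vs DMSO baseline.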

Assay [3] has as its target human Peroxisome Proliferator-activated Receptor alpha (PPARa), PPARA (gene 5465) (UniProt Q07869). The experiment in a line: ATG_PPARa_TRANS: Attagene TRANS-FACTORIAL HepG2 Assay for human Peroxisome Proliferator-activated Receptor alpha (PPARa) (AID 2283001).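 As to AC50: potency for gain of reporter signal over DMSO so agonist or activator.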 The gist of the method:
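Gain-of-signal endpoint: reporter mRNA induction relative to DMSO, detected by fluorescent RT-PCR and capillary electrophoresis. HepG2 cells transiently carried GAL4-UAS-driven reporter units plus NR-Gal4 fusion; exposure lasted 24 h.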

Assay [4] has as its target human Peroxisome Proliferator-activated Receptor delta (PPARd), PPARD (gene 5467) (UniProt Q03181). The experiment in a line: ATG_PPARd_TRANS: Attagene TRANS-FACTORIAL HepG2 Assay for human Peroxisome Proliferator-activated Receptor delta (PPARd) (AID 2283002). The procedure, abridged:
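Multiplexed trans-activation format: HepG2 liver cells expressing exogenous NR-Gal4 chimeras and GAL4-UAS reporters were exposed for 24 h. Reporter mRNA was detected by RT-PCR with capillary electrophoresis fluorescence; activity fitted as gain of signal relative to DMSO.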

Read-out in assay [5]: Intercellular Adhesion Molecule 1 (ICAM1), ICAM1 (gene 3383)
Nature of the assay: BSK_3C_ICAM1: BioMAP Diversity Plus: 3C Assay for Intercellular Adhesion Molecule 1 (ICAM1) Biomarker Activity (AID 2283003; active = hit-call score of the fitted dose curve at least 0.9, where 1 is the maximum; inactive = score below 0.9). The conditions noted are these: primary human endothelial cells (HUVEC); actives raise or lower the signal. The procedure, abridged: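 ICAM-1 levels measured by ELISA after HUVEC cultures in the 3C system had been dosed for 24 h. Gain or loss of signal relative to DMSO was fitted in both directions.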

Assay [6] deals with human Retinoic Acid Receptor beta (RARb), RARB (gene 5915) (UniProt P10826). The experiment in a line: ATG_RARb_TRANS: Attagene TRANS-FACTORIAL HepG2 Assay for human Retinoic Acid Receptor beta (AID 2283004). The procedure, abridged:
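HepG2 cells transiently transfected with multiplexed GAL4-UAS reporter units expressing chimeric NR–Gal4 fusions; 24 h compound exposure. Reporter mRNA quantified by RT-PCR, 6-FAM labelling, HpaI digestion and capillary electrophoresis; gain-of-signal fitted against DMSO baseline.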

In assay [7] the target is Retinoic acid receptor alpha (Homo sapiens) (UniProt P10276). Nature of the assay: ATG_RARa_TRANS: Attagene TRANS-FACTORIAL HepG2 Assay for human Retinoic Acid Receptor alpha (RARa) (AID 2283005). The procedure, abridged: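 HepG2 cells transiently transfected with multiple reporter units expressing chimeric RARα-GAL4 fusion, with GAL4-UAS-driven reporters. After 24 h compound exposure, reporter mRNA induction quantified by RT-PCR and capillary electrophoresis with fluorescent labeling; gain-of-signal fitted relative to DMSO control.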
Chain of Retinoic acid receptor alpha (Homo sapiens) (P10276 whole entry, looked up, the tested form may be a part): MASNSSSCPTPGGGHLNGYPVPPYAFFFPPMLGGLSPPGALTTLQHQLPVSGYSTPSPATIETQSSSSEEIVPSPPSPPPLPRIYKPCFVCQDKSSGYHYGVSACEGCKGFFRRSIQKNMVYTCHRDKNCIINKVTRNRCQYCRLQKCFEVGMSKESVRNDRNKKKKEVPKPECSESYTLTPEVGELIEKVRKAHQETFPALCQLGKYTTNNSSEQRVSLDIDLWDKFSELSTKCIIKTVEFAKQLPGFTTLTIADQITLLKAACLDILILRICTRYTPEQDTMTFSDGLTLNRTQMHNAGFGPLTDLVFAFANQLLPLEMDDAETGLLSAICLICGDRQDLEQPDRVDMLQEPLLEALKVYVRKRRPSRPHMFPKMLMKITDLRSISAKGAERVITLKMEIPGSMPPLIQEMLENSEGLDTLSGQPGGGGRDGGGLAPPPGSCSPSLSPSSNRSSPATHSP

Assay [8] can be described thus: BSK_3C_Proliferation: Cell Proliferation Assessment in the BioMAP Diversity Plus: 3C Assay (AID 2283006; active = hit-call score of the fitted dose curve at least 0.9, where 1 is the maximum; inactive = score below 0.9;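 as to AC50: potency may reflect either rise or fall in cell number versus DMSO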). The settings on record: primary human endothelial cells (HUVEC). The procedure, abridged:
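Read-out is total protein by SRB absorbance at 560 nm, taken as a proxy for relative cell number. Primary human umbilical vein endothelium cultured below confluence was dosed for 48 h, TCA-fixed and SRB-stained; curves were fitted bidirectionally versus DMSO.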

Assay [9] has as its target Peroxisome proliferator-activated receptor gamma (Homo sapiens) (UniProt P37231). The experiment in a line: ATG_PPARg_TRANS: Attagene TRANS-FACTORIAL HepG2 Assay for human Peroxisome Proliferator-activated Receptor-gamma (PPARg) (AID 2283007). The procedure, abridged:
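A TRANS-format multiplexed reporter assay measures activity of an exogenous chimeric NR-Gal4 protein in HepG2 cells. After 24 h of chemical exposure, reporter transcripts are amplified, fluorescently labelled and sized by capillary electrophoresis, with gain of signal scored against DMSO.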

Assay [10] concerns the target Nuclear receptor subfamily 1 group I member 2 (Homo sapiens) (UniProt O75469). The experiment in a line: ATG_PXR_TRANS: Attagene TRANS-FACTORIAL HepG2 Assay for human Pregnane X Receptor (PXR) (AID 2283008). The procedure, abridged: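 HepG2 cells transiently transfected with multiple reporter units, here a PXR-GAL4 chimera driving a GAL4-UAS reporter; 24 h compound exposure. Reporter mRNA measured by RT-PCR, FAM labelling and capillary electrophoresis; gain of signal fitted against DMSO baseline.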

In assay [11] the target is Retinoic acid receptor RXR-alpha (Homo sapiens) (UniProt P19793). The experiment in a line: ATG_RXRa_TRANS: Attagene TRANS-FACTORIAL HepG2 Assay for human Retinoid X Receptor alpha (RXRa) (AID 2283012). The procedure, abridged: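 Transient transfection of human HepG2 with multiple GAL4-UAS reporter constructs; 24 h compound exposure; total RNA isolated, reverse-transcribed, PCR-amplified, 6-FAM labelled, HpaI-cut, resolved by capillary electrophoresis. Positive-direction fit versus DMSO.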
Chain of Retinoic acid receptor RXR-alpha (Homo sapiens) (P19793 whole entry, looked up, the tested form may be a part): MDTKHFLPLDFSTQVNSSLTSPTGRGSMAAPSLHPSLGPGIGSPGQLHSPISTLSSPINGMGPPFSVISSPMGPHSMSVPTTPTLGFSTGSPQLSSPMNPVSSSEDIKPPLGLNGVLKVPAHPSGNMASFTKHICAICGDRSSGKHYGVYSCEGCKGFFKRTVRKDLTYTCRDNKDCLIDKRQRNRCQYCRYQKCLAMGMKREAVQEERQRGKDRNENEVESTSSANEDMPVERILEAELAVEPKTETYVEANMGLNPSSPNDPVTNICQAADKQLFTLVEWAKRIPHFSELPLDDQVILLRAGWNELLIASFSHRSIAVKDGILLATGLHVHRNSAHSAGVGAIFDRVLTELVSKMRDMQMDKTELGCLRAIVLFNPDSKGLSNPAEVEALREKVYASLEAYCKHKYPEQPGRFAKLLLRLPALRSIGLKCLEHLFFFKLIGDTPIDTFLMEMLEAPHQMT

In assay [12] the target is human Retinoid X Receptor beta (RXRb), RXRB (gene 6257) (UniProt P28702). The experiment in a line: ATG_RXRb_TRANS: Attagene TRANS-FACTORIAL HepG2 Assay for human Retinoid X Receptor beta (RXRb) (AID 2283013). The procedure, abridged:
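Transfect HepG2 with GAL4-UAS multi-reporter constructs (chimeric NR-Gal4, TRANS format); dose compound 24 h; isolate RNA, RT-PCR, FAM primer extension, HpaI digest; quantify by capillary electrophoresis; positive direction vs DMSO.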

Read-out in assay [13]: E-selectin (Homo sapiens) (UniProt P16581)
Nature of the assay: BSK_3C_Eselectin: BioMAP Diversity Plus: 3C Assay for Eselectin Biomarker Activity (AID 2283015; active = hit-call score of the fitted dose curve at least 0.9, where 1 is the maximum; inactive = score below 0.9;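 as to outcome: cell surface E-selectin protein quantified by ELISA 24 h after dosing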). The conditions noted are these: primary human endothelial cells (HUVEC); actives raise or lower the signal. The gist of the method:
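Primary human umbilical vein endothelial cells (3C system) were dosed with chemical and cell-surface E-selectin measured by ELISA 24 h later. Bidirectional curve fitting used DMSO as negative control and baseline.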

Read-out in assay [14]: Interleukin-1 alpha (IL1a), IL1A (gene 3552)
The experiment in a line: BSK_BE3C_IL1a: BioMAP Diversity Plus: BE3C Assay for Interleukin-1 alpha (IL1a) Biomarker Activity (AID 2283016; active = hit-call score of the fitted dose curve at least 0.9, where 1 is the maximum; inactive = score below 0.9). The settings on record: primary human bronchial epithelial cells; actives raise or lower the signal. The gist of the method:
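BE3C primary human bronchial epithelium; cpd 24 h; IL-1a by ELISA; bidirectional fit vs DMSO; parallel SRB (0.1% SRB, 10% TCA fix, 560 nm) for cytotoxicity.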

Read-out in assay [15]: Monocyte Chemoattractant Protein-1 (MCP1), CCL2 (gene 6347)
Nature of the assay: BSK_3C_MCP1: BioMAP Diversity Plus: 3C Assay for Monocyte Chemoattractant Protein-1 (MCP1) Biomarker Activity (AID 2283017; active = hit-call score of the fitted dose curve at least 0.9, where 1 is the maximum; inactive = score below 0.9). The settings on record: primary human endothelial cells (HUVEC); actives raise or lower the signal. The gist of the method: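 Primary human umbilical vein endothelial cells (3C system) were exposed to test chemical for 24 h, after which MCP-1 was quantified by ELISA. Activity was fitted bidirectionally against DMSO as negative control and baseline.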

Read-out in assay [16]: Monocyte Chemoattractant Protein-1 (MCP1), CCL2 (gene 6347)
The experiment in a line: BSK_4H_MCP1: BioMAP Diversity Plus: 4H Assay for Monocyte Chemoattractant Protein-1 (MCP1) Biomarker Activity (AID 2283018; active = hit-call score of the fitted dose curve at least 0.9, where 1 is the maximum; inactive = score below 0.9). The conditions noted are these: primary human endothelial cells (HUVEC); actives raise or lower the signal. The gist of the method: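 ELISA read-out of MCP-1 from human vascular endothelial primary cells taken at 24 hours after compound exposure. Activity was fitted in both directions relative to DMSO, which served as negative control.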

In assay [17] the target is human Retinoic Acid Receptor gamma (RARg), RARG (gene 5916) (UniProt P13631). The experiment in a line: ATG_RARg_TRANS: Attagene TRANS-FACTORIAL HepG2 Assay for human Retinoic Acid Receptor gamma (RARg) (AID 2283009). The gist of the method: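 Transient transfection of HepG2 with multi-reporter constructs, then 24 h chemical treatment. Total RNA isolated, reverse-transcribed, PCR-amplified, fluorescently labelled and resolved by capillary electrophoresis; activity scored as mRNA induction versus DMSO.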
Chain of human Retinoic Acid Receptor gamma (RARg), RARG (gene 5916) (P13631 whole entry, looked up): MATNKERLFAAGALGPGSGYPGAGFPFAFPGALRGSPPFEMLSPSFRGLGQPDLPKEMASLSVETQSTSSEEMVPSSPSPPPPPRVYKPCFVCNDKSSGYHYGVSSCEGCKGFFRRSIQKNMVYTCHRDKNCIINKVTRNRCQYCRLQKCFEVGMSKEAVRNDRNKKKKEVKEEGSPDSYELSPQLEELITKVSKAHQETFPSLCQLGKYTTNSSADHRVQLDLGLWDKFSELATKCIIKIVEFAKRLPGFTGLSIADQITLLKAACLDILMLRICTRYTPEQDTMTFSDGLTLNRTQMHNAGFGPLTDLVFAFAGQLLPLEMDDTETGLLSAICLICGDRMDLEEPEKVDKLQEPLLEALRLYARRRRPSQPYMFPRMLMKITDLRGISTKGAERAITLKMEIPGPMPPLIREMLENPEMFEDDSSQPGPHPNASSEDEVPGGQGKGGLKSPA

The target of assay [18] is human RAR-related Orphan Receptor beta (RORb), RORB (gene 6096) (UniProt Q92753). Nature of the assay: ATG_RORb_TRANS: Attagene TRANS-FACTORIAL HepG2 Assay for human RAR-related Orphan Receptor beta (RORb) (AID 2283010). The gist of the method: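 Readout is reporter-gene mRNA induction, detected as fluorescence after RT-PCR and capillary electrophoresis, fitted for gain of signal against DMSO controls. Transiently transfected HepG2 liver cells carrying GAL4-UAS reporter constructs were treated for 24 hours.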

For assay [19], the target named is human RAR-related Orphan Receptor gamma (RORg), RORC (gene 6097) (UniProt P51449). The experiment in a line: ATG_RORg_TRANS: Attagene TRANS-FACTORIAL HepG2 Assay for human RAR-related Orphan Receptor gamma (RORg) (AID 2283011). The procedure, abridged: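 Readout: reporter transcript induction (RT-PCR, fluorescent primer extension, capillary electrophoresis) after 24 h compound exposure of transiently transfected HepG2 cells carrying a RORg-Gal4 chimera and GAL4-UAS reporters; DMSO served as baseline, with increasing signal fitted.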
Chain of human RAR-related Orphan Receptor gamma (RORg), RORC (gene 6097) (P51449 whole entry, looked up, the tested form may be a part): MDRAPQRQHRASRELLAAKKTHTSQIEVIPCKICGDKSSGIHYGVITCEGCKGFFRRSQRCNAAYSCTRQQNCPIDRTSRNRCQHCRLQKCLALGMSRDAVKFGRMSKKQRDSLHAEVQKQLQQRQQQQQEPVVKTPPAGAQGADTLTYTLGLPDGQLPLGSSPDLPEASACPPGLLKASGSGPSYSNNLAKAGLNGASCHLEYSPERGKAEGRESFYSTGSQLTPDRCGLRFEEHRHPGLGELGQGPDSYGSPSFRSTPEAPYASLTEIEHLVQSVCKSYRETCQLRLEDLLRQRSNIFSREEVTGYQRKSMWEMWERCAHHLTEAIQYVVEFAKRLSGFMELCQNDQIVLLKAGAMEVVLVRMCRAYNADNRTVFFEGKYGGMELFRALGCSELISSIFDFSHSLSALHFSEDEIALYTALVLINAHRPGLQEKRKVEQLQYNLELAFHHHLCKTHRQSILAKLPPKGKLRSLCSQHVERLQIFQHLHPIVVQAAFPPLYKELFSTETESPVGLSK

Assay [20] deals with human Thyroid Receptor alpha (THRa1), THRA (gene 7067) (UniProt P10827). Nature of the assay: ATG_THRa1_TRANS: Attagene TRANS-FACTORIAL HepG2 Assay for human Thyroid Receptor alpha (THRa1) (AID 2283014). The gist of the method:
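HepG2 cells transiently transfected with multiplexed GAL4-UAS reporter units for exogenous chimeric THRa1-Gal4; reporter mRNA measured 24 h after dosing by RT-PCR, 6-FAM labelling, HpaI digestion and capillary electrophoresis. Gain-of-signal fitted versus DMSO baseline.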

Chain of Peroxisome proliferator-activated receptor gamma (Homo sapiens) (P37231 whole entry, looked up, the tested form may be a part): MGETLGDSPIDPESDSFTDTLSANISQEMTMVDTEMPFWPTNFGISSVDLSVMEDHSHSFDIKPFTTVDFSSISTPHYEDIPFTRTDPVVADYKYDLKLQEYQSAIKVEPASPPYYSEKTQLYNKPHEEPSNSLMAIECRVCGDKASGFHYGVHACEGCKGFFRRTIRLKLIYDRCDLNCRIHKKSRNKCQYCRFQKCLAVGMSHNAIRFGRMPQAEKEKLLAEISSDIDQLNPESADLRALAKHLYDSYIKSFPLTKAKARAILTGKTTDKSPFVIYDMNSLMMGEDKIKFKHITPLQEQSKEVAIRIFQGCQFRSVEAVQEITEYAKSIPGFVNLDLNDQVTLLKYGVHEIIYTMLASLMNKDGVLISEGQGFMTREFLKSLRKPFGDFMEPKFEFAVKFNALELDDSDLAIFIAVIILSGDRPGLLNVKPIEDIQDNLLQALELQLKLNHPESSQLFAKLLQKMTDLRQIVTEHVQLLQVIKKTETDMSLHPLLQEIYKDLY
Chain of Nuclear receptor subfamily 1 group I member 2 (Homo sapiens) (O75469 whole entry, looked up, the tested form may be a part): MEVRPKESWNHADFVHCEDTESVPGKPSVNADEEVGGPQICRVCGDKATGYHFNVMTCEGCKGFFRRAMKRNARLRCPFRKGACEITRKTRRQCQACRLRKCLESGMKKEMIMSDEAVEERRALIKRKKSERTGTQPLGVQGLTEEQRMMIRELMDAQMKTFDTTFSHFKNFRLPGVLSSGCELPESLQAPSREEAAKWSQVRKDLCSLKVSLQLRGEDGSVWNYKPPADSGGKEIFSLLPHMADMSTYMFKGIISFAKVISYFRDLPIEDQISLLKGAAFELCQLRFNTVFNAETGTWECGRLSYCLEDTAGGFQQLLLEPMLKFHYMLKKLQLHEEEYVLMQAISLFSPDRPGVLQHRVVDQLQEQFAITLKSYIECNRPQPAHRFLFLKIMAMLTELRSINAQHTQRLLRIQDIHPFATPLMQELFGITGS
Chain of human Retinoic Acid Receptor beta (RARb), RARB (gene 5915) (P10826 whole entry, looked up, the tested form may be a part): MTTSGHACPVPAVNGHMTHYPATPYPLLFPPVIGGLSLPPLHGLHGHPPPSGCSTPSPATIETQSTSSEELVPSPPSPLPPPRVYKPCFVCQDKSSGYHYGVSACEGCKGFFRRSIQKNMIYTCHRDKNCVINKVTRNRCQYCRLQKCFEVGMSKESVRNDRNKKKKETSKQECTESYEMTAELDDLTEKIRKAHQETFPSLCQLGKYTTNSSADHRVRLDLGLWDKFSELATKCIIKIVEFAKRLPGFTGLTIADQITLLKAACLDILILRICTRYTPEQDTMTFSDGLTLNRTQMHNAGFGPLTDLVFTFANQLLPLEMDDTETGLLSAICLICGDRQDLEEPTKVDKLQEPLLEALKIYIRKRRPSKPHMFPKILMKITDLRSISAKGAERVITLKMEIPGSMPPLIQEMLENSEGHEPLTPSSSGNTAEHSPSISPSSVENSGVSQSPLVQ
Chain of human Thyroid Receptor alpha (THRa1), THRA (gene 7067) (P10827 whole entry, looked up, the tested form may be a part): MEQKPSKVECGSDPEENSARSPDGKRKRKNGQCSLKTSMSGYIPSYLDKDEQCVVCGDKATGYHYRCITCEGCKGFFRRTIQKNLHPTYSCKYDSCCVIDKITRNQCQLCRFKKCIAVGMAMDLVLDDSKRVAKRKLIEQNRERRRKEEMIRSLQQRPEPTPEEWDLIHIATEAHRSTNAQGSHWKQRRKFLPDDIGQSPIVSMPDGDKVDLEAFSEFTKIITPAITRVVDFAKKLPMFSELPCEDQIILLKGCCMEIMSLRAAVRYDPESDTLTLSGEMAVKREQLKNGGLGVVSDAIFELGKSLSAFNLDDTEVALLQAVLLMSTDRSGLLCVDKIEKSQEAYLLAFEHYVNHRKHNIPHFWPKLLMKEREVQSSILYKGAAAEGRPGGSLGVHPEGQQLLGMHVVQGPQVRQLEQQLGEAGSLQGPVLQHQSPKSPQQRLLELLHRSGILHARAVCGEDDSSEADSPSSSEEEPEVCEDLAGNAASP
Chain of E-selectin (Homo sapiens) (P16581 whole entry, looked up): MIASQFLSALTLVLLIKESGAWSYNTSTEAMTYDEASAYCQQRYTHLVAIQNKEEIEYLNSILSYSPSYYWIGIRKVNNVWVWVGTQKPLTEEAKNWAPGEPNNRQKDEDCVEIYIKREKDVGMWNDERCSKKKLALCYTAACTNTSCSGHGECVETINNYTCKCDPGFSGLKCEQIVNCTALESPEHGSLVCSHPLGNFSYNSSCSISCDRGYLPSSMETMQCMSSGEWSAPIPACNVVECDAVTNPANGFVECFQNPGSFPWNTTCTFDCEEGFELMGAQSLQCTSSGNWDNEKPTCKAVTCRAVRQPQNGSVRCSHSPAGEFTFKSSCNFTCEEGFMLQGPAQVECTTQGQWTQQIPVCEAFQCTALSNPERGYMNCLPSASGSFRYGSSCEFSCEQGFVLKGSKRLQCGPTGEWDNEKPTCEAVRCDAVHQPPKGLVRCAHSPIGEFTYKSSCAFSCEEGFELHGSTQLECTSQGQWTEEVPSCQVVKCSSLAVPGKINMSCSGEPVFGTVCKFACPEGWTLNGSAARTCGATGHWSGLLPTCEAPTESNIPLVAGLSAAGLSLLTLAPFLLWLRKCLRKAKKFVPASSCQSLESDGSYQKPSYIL
Chain of human Peroxisome Proliferator-activated Receptor alpha (PPARa), PPARA (gene 5465) (Q07869 whole entry, looked up, the tested form may be a part): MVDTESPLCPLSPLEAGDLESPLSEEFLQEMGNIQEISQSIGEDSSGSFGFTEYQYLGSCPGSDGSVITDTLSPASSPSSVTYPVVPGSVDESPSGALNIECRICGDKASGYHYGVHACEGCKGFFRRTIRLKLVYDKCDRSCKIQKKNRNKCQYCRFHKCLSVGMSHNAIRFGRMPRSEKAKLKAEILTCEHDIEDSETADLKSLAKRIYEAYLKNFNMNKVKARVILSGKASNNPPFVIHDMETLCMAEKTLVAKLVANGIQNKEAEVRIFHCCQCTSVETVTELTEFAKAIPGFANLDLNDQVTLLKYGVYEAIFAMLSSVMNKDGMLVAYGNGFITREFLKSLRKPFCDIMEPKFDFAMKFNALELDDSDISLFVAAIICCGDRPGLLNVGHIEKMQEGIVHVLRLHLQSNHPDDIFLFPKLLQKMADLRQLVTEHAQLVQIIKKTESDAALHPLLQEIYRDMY

For orientation: AC50 means the midpoint of the concentration-response curve, whichever way the signal moves. Turning to `c1ccc(Nc2ccccc2)cc1`, the outcome in assay [1], in [2], in assay [3], in assay [4], in assay [5] and in [6] was inactive. The molecule was classed as inactive in assay [7], in assay [8], in assay [10], in assay [11], in [12] and in assay [13]. The outcome in assay [14], in assay [15] and in assay [16] was inactive. For the same molecule, the concentration at half-maximal activity (AC50) in assay [9] is 50 µM (active).
Take `OB(O)O`: the result in assay [1], in assay [2], in [3], in assay [4], in assay [5] and in assay [6] was inactive. The result in assay [7], in assay [8], in assay [9], in assay [10], in assay [17] and in [18] was inactive. The molecule was classed as inactive in assay [19], in assay [11], in [13], in assay [14], in assay [15] and in assay [16].
In the case of `C[C@]12C[C@H](O)[C@H]3[C@@H](CCC4=CC(=O)CC[C@@]43C)[C@@H]1CC[C@@H]2C(=O)CO`, the result in assay [1], in assay [2], in assay [4], in [5], in [6] and in assay [9] was inactive. For the same molecule, the molecule was classed as inactive in [10], in assay [19], in assay [11], in assay [12], in [20] and in [13]. For the same molecule, the result in assay [15] and in assay [16] was inactive. For the same molecule, the half-maximal activity concentration (AC50) is 29 µM (active) in assay [8]; 27.7 µM (active) and 11.4 µM (active) in assay [10].
With `CCOC(=O)c1ccc(O)cc1`, the result in [1], in assay [2], in assay [4], in assay [5], in assay [6] and in assay [7] was inactive. Besides, the outcome in [8], in assay [10], in [17], in assay [11], in assay [12] and in [20] was inactive. Moreover, the result in [13], in [14], in assay [15] and in [16] was inactive.
For `CC(=O)S[C@@H]1CC2=CC(=O)CC[C@]2(C)[C@H]2CC[C@@]3(C)[C@@H](CC[C@@]34CCC(=O)O4)[C@H]12`, the AC50 is 29.5 µM (active) in [1]; 36.5 µM (active) in assay [2]; 28 µM (active) in assay [8]; 20 µM (active) in [13]; 27.7 µM (active) in [15]; 20 µM (active) in assay [16]. Besides, the molecule was classed as inactive in [3], in [4], in [5], in assay [9], in assay [10] and in assay [19]. Besides, the molecule was called inactive in assay [11] and in assay [20].
Take `CN(C)C(=O)Nc1ccc(Cl)c(Cl)c1`: the outcome in [1], in assay [2], in [3], in assay [4], in assay [5] and in assay [6] was inactive. The outcome in assay [7], in assay [8], in assay [9], in [10], in [17] and in [18] was inactive. Besides, the molecule was classed as inactive in [19], in assay [11], in assay [12], in assay [20], in assay [13] and in assay [15]. Further, in [16], the outcome was inactive. The concentration at half-maximal activity (AC50) in assay [3] is 15 µM (active); in assay [10], 6.84 µM (active).
